In the library only some 8.1% were active in any assay of this set; here they are far more common.
KB-V1 MDR tox – KB-V1 MDR subline cytotoxicity; KB-V1 MDR cells viability, CellTiter-Glo, 72 h; Potency, µM (top dose mostly 46.1 µM), most hits filed as cytotoxic; 3.4% of 400,000 active; AID 1347076; note: % is set by controls: 0 for no effect and ±100 for the full control effect; nearly all actives have a fitted effect of over 60% in size
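KB-V1 cells (P-gp-expressing MDR subline of KB-3-1) in phenol-red-free DMEM with 10% FBS were exposed to library compounds over a concentration series for 72 h at 37 degrees C. Viability read by CellTiter-Glo luminescence; concentration-effect curves fitted after normalization.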
SW480 rerep – DNA re-replication induction in SW480 cells; SW480 DNA re-replication, Hoechst DNA content imaging, 48 h; Potency, µM (titrated, usually from 46.1 µM), without a hit: at the highest dose re-replication activation, actives largely listed as activators; 1.8% of 340,000 active; AID 624297; note: % of control where 0% means no effect; nearly all actives have a fitted effect of over 55% in size
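SW480 cells exposed to compounds for 48 hr at 37 C, 5% CO2, then Hoechst-stained 40 min. Nuclear DNA content imaged by fluorescence scanning (405 nm excitation, 500-530 nm emission); re-replication scored as increased high-intensity nuclei.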
ELG1 repair inh – ELG1-dependent DNA repair inhibition; AID 504467; HEK293T ELG1-luciferase reporter, luminescence, 16 h; DNA damage induced by 5-fluorouridine; Potency, µM (titrated, usually from 46.1 µM), for the others: at the highest dose activity change, negative = inhibition, hits mostly inhibitors; 2.3% of 330,000 active; note: % is set by controls: 0 for no effect and ±100 for the full control effect; nearly all actives have a fitted effect of over 55% in size
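Quantitative HTS, concentration-response format. 2,000 cells/well co-treated with 5-fluorouridine and compound, 16 hr in 5% CO2 at 37 °C; ONE-Glo luminescence read after 30 min.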
KB-3-1 tox – KB-3-1 parental cell cytotoxicity; KB-3-1 viability, CellTiter-Glo ATP luminescence, 72 h; Potency, µM (doses to about 46.1 µM), actives largely listed as cytotoxic; 1.4% of 400,000 active; AID 1347075; note: % is set by controls: 0 for no effect and ±100 for the full control effect; nearly all actives have a fitted effect of over 60% in size
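Luminescent ATP read-out (CellTiter-Glo) measures survival of drug-naive KB-3-1 cells after 72 h compound exposure at 37 °C. Titration series was screened from lowest to highest concentration, with DMSO vehicle plates as background controls.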
MCF10A rerep – DNA re-replication induction in MCF 10a cells. Potency, µM (doses to about 46.1 µM), inactives show at the highest dose activity, positive = re-replication, hits mostly activators. MCF 10A DNA re-replication, Hoechst nuclear intensity, 48 h. AID 624296. 2.9% of 350,000 active; note: % of control where 0% means no effect; nearly all actives have a fitted effect of over 50% in size
* = called active by the depositor; [ ] = dose if it differs, or a comment. Calls come from the whole dose curve; as a rule, active = well fitted curve in the direction sought with a large enough effect; inconclusive = small, poorly fitted or top-dose-only effect, or another doubt; inactive = no such curve, though single readings can be large; an effect the other way counts as inactive or inconclusive. Potency is the fitted concentration of half-maximal effect.

Cc1ccc2nc(N(CCCN(C)C)C(=O)c3ccc(S(=O)(=O)N4CCc5ccccc5C4)cc3)sc2c1 was read as KB-V1 MDR tox 21µM*, SW480 rerep inconclusive, ELG1 repair inh -19%, KB-3-1 tox inconclusive and MCF10A rerep 5.2µM*.
COCCN(CCOc1cc(C)cc(C)c1)Cc1ccc(Cl)cc1 was read as KB-V1 MDR tox inconclusive, SW480 rerep inconclusive, ELG1 repair inh -11%, KB-3-1 tox inactive and MCF10A rerep 18µM*.
For Cn1c(=O)n(C)c2cc(NS(=O)(=O)c3ccc(C(C)(C)C)cc3)ccc21 the results were KB-V1 MDR tox inconclusive, SW480 rerep -4%, ELG1 repair inh -12%, KB-3-1 tox inactive and MCF10A rerep 3%.
N#Cc1c(N)n(CCNC(=O)c2ccc(Cl)cc2)c2nc3ccccc3nc12 was read as KB-V1 MDR tox inactive, SW480 rerep inconclusive, ELG1 repair inh inconclusive, KB-3-1 tox inactive and MCF10A rerep 18µM*.
Cc1ccc(S(=O)(=O)Nc2cc(Cl)c(O)c3ncccc23)cc1 was read as KB-V1 MDR tox inconclusive, SW480 rerep 5.2µM*, ELG1 repair inh inconclusive, KB-3-1 tox inconclusive and MCF10A rerep inconclusive.
For CC(C)Oc1ccc(S(=O)(=O)N2CCCCC2)cc1NC(=O)C1=NN(c2ccccc2)C(=O)CC1 the results were KB-V1 MDR tox inactive and KB-3-1 tox inactive.
CCCOC(=O)c1ccc(NC(=O)c2ccoc2C)cc1 was read as KB-V1 MDR tox inactive, SW480 rerep 3%, ELG1 repair inh inconclusive, KB-3-1 tox inactive and MCF10A rerep 7%.
`O=C(OCc1cc([N+](=O)[O-])cc2c1OCOC2)c1ccccn1` gave KB-V1 MDR tox inactive, SW480 rerep -55%, ELG1 repair inh 4%, KB-3-1 tox inactive and MCF10A rerep 3%.
For COc1ccc(/C=C2\C=Cc3ccccc32)cc1 the results were KB-V1 MDR tox inactive and KB-3-1 tox inconclusive.
Cc1ccc(Cc2c(C)nc3nc(SCC(=O)NCc4ccco4)nn3c2C)cc1 was read as KB-V1 MDR tox 8.2µM*, SW480 rerep inconclusive, ELG1 repair inh 14%, KB-3-1 tox 4.6µM* and MCF10A rerep 6.5µM*.
Screening Cc1ccc(Cl)cc1N1CCN(C(=O)CN(C2CCCCC2)S(C)(=O)=O)CC1 returned KB-V1 MDR tox inactive, SW480 rerep -22%, ELG1 repair inh 18µM*, KB-3-1 tox inconclusive and MCF10A rerep 3%.
For CCN(CC)S(=O)(=O)c1cc(C(=O)Nc2ccccc2[N+](=O)[O-])ccc1Cl the results were KB-V1 MDR tox inconclusive, SW480 rerep 16µM*, ELG1 repair inh inconclusive, KB-3-1 tox inactive and MCF10A rerep inconclusive.
Screening O=C(CC(=O)c1ccccc1)Nc1ccc2c(c1)OCCO2 returned KB-V1 MDR tox inactive, SW480 rerep 1%, ELG1 repair inh inconclusive, KB-3-1 tox inactive and MCF10A rerep 8%.
Cc1cccc(-c2cc3nc4c(c(N5CCOCC5)n3n2)CCCC4)c1 was read as KB-V1 MDR tox inconclusive, SW480 rerep 0%, ELG1 repair inh inconclusive, KB-3-1 tox inactive and MCF10A rerep 1%.
For Cc1ccc(OCCNC(=O)CNC(=O)c2ccc(C)cc2)cc1 the results were KB-V1 MDR tox inactive, SW480 rerep -2%, ELG1 repair inh 4%, KB-3-1 tox inactive and MCF10A rerep 1%.
Screening COc1ccc(NC(=O)CNS(=O)(=O)c2ccccc2)cc1Cl returned KB-V1 MDR tox inconclusive, SW480 rerep inconclusive, ELG1 repair inh 10%, KB-3-1 tox inactive and MCF10A rerep 8.2µM*.
Screening COc1cc(C(=O)Nc2ccc3nc(N4CCN(C)CC4)cc(C)c3c2)cc(OC)c1OC returned KB-V1 MDR tox inactive, SW480 rerep inconclusive, ELG1 repair inh inconclusive, KB-3-1 tox inconclusive and MCF10A rerep 18%.
For On1c(-c2ccc(Cl)cc2)nc2ccccc21 the results were KB-V1 MDR tox inactive, SW480 rerep -8%, ELG1 repair inh 28%, KB-3-1 tox inactive and MCF10A rerep -6%.
Screening COc1ccc([C@H]2CC(=O)C=C(c3ccc(OC)c(OC)c3)C2)cc1 returned KB-V1 MDR tox inactive, SW480 rerep -7%, ELG1 repair inh inconclusive, KB-3-1 tox inactive and MCF10A rerep 9.2µM*.
CN(c1ccccc1)S(=O)(=O)c1cccc(NC(=O)C2=NN(c3ccccc3)C(=O)CC2)c1 was read as KB-V1 MDR tox inconclusive, SW480 rerep inconclusive, ELG1 repair inh 7.3µM*, KB-3-1 tox inactive and MCF10A rerep 9%.
`N=C(N)SCc1nc2ccccc2c(=O)n1-c1ccccc1Cl` gave KB-V1 MDR tox 23µM*, SW480 rerep -4%, ELG1 repair inh inconclusive, KB-3-1 tox inactive and MCF10A rerep inconclusive.
For O=c1c2ccccc2nnn1CSc1ccccc1 the results were KB-V1 MDR tox inactive, SW480 rerep 1%, ELG1 repair inh inconclusive, KB-3-1 tox inactive and MCF10A rerep 0%.
Screening CC1(C(=O)NC2CCCC2)CCN1C(=O)Cc1ccc(-c2ccccc2)cc1 (configuration not stated) returned KB-V1 MDR tox inactive and KB-3-1 tox inactive.
`C[C@H](CO)N1C[C@H](C)[C@H](CN(C)C(=O)Nc2cccc3ccccc23)OCc2cnnn2CCCC1=O` gave KB-V1 MDR tox inactive and KB-3-1 tox inactive.
`CCOC(=O)/C(=N/Nc1ccc(OC)cc1)N1CCCc2ccccc21` gave KB-V1 MDR tox inactive, SW480 rerep 0%[9.22 µM], ELG1 repair inh -3%, KB-3-1 tox inactive and MCF10A rerep 14%.
Screening CCO[C@H]1OC(C(N)=O)=C[C@@H](C2CCCCC2)[C@@H]1CCCO returned KB-V1 MDR tox inactive, SW480 rerep inconclusive, ELG1 repair inh 12%, KB-3-1 tox inactive and MCF10A rerep -7%.
`O=C1CC(N2CCOCC2)C(=O)N1Cc1ccc(N2CCCC2=O)cc1` (configuration not stated) gave KB-V1 MDR tox inactive, SW480 rerep -6%, ELG1 repair inh 9%, KB-3-1 tox inactive and MCF10A rerep -5%.

Compound activity (PubChem BioAssay)
